Reference: PubChem BioAssay
Unmarked numbers belong to inactive results. Activity calls are given as the source filed them. Cut-off read from the data, not from the text of the source, unless noted: active = inhibition above about 28%; inactive = the rest.

What was measured:
[1] = target: Nuclear receptor coactivator 3 (Homo sapiens) (UniProt Q9Y6Q9); test: NCOA3 GAL4-fusion reporter inhibition – cell-based, luminescence, quadruplicate, confirmation (AID 588792;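 active = mean inhibition over 43.08%, the solvent-only control mean plus 3 SD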;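 note: 0% = DMSO treated cells and 100% = gossypol at 36 µM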); details: HEK293 GAL4-SRC3 luciferase reporter, at 3.6 µM, active compounds read high
[2] = tested on: transactivating tegument protein VP16 (Human herpesvirus 1), Gal4-VP16 luciferase reporter; test: repression of VP16-driven luciferase reporter – cell-based, luminescence, high throughput, counter-screen for SRC3 inhibitor project (AID 588794; in the data active = inhibition above about 30%); details: mammalian cells, at 3.6 µM, active compounds read high
[3] = target: Nuclear receptor coactivator 1 (Homo sapiens) (UniProt Q15788); test: NCOA1 GAL4-fusion reporter inhibition – cell-based, luminescence, quadruplicate, confirmation (AID 588820;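 active = mean inhibition above 46.68%, the untreated control wells mean plus 3 SD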;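 note: 0% = DMSO wells and 100% = gossypol 36 µM treated wells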); details: HEK293 GAL4-SRC1 luciferase reporter, at 3.6 µM, active compounds read high
[4] = repression of VP16-driven luciferase reporter – cell-based, luminescence, high throughput, counter-screen for SRC1 inhibitor project (AID 588824; in the data active = inhibition above about 25%); details: cell-based VP16 transactivation luciferase luminescence; at 3.6 µM; active compounds read high
[5] = StAR promoter reporter inhibitors, counter-screen for LRH-1 inverse agonist project, cell-based, luminescence, high throughput (AID 651611); details: StAR promoter luciferase reporter counterscreen, at 3.6 µM, active compounds read high
[6] = target: Nuclear receptor subfamily 5 group A member 2 (Homo sapiens) (UniProt O00482); test: NR5A2 activity suppression in reporter cells – cell-based, luminescence, confirmation (AID 651613; in the data active = inhibition above about 42%;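 note: HEK293T cells co-transfected with LRH-1 and StAR promoter luciferase reporter; 0% = vehicle wells and 100% = parental cells lacking receptor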); details: cell-based LRH-1 luciferase reporter, inverse agonism; at 3.6 µM; active compounds read high
[7] = target: Steroidogenic factor 1 (Homo sapiens) (UniProt Q13285); test: inverse agonism at SF1 nuclear receptor – cell-based, luminescence, high throughput, counter-screen for LRH-1 inverse agonist project (AID 651614; in the data active = inhibition above about 44%;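 note: cells cotransfected with StAR promoter reporter and SF1 expression vector; 0% = vehicle on cells with receptor and 100% = vehicle on cells lacking receptor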); details: cell-based SF1 luciferase reporter, at 3.6 µM, active compounds read high
[8] = compounds suppressing VP16-driven luciferase signal – cell-based, luminescence, high throughput, counter-screen for LRH-1 inverse agonist project (AID 651615; in the data active = inhibition above about 33%); details: Gal4-VP16 luciferase reporter cells, at 3.6 µM, active compounds read high

Sequence of Nuclear receptor coactivator 3 (Homo sapiens) (Q9Y6Q9 whole entry, looked up, the tested form may be a part): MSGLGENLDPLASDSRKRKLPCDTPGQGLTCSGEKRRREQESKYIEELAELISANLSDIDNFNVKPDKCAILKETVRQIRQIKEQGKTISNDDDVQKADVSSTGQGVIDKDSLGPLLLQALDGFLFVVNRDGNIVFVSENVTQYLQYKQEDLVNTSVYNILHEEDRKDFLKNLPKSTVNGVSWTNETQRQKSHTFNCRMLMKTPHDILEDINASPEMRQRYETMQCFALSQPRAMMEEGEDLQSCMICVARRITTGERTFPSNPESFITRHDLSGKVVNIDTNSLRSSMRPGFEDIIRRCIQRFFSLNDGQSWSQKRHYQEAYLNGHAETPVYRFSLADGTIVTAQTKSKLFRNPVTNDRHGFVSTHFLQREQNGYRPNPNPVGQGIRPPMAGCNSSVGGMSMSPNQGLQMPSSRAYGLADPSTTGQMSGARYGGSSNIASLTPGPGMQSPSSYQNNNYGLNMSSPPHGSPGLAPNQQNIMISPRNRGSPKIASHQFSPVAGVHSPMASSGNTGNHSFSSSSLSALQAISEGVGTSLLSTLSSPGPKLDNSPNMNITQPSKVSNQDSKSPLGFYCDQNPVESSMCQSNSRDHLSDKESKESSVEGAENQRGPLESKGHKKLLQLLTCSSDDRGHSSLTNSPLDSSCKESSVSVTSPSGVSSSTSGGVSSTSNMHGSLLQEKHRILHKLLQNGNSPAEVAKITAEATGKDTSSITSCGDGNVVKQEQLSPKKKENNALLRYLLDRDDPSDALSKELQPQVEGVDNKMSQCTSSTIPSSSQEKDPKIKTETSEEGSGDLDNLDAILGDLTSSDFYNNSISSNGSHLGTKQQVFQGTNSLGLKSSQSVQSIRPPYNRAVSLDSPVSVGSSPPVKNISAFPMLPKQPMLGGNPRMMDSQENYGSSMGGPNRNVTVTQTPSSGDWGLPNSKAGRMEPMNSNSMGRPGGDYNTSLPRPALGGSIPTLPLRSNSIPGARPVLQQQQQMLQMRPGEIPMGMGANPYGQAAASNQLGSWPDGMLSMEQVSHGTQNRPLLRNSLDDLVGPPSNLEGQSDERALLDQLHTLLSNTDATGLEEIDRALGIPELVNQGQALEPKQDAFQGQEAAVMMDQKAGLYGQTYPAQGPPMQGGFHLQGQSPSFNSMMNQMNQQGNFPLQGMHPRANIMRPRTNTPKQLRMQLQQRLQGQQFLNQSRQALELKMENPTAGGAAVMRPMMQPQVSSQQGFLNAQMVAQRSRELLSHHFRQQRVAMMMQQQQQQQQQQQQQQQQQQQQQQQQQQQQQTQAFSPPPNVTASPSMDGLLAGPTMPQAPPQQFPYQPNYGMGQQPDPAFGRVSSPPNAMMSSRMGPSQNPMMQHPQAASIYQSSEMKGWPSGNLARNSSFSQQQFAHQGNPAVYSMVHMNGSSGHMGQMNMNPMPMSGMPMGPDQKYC
Sequence of Nuclear receptor subfamily 5 group A member 2 (Homo sapiens) (O00482 whole entry, looked up): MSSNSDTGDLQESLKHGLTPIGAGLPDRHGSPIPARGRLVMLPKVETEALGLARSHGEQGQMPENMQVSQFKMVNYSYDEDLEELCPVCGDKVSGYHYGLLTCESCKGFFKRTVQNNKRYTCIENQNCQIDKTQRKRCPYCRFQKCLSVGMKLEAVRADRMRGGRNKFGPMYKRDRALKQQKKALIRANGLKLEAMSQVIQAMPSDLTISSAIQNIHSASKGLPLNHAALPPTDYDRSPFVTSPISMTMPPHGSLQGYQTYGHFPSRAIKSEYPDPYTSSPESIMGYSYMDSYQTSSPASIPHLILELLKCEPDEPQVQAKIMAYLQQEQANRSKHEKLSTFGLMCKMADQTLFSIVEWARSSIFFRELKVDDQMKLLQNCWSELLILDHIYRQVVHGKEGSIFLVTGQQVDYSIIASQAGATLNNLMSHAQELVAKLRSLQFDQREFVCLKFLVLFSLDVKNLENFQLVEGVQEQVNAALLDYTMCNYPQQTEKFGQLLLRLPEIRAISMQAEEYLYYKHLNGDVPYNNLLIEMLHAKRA
Sequence of Nuclear receptor coactivator 1 (Homo sapiens) (Q15788 whole entry, looked up, the tested form may be a part): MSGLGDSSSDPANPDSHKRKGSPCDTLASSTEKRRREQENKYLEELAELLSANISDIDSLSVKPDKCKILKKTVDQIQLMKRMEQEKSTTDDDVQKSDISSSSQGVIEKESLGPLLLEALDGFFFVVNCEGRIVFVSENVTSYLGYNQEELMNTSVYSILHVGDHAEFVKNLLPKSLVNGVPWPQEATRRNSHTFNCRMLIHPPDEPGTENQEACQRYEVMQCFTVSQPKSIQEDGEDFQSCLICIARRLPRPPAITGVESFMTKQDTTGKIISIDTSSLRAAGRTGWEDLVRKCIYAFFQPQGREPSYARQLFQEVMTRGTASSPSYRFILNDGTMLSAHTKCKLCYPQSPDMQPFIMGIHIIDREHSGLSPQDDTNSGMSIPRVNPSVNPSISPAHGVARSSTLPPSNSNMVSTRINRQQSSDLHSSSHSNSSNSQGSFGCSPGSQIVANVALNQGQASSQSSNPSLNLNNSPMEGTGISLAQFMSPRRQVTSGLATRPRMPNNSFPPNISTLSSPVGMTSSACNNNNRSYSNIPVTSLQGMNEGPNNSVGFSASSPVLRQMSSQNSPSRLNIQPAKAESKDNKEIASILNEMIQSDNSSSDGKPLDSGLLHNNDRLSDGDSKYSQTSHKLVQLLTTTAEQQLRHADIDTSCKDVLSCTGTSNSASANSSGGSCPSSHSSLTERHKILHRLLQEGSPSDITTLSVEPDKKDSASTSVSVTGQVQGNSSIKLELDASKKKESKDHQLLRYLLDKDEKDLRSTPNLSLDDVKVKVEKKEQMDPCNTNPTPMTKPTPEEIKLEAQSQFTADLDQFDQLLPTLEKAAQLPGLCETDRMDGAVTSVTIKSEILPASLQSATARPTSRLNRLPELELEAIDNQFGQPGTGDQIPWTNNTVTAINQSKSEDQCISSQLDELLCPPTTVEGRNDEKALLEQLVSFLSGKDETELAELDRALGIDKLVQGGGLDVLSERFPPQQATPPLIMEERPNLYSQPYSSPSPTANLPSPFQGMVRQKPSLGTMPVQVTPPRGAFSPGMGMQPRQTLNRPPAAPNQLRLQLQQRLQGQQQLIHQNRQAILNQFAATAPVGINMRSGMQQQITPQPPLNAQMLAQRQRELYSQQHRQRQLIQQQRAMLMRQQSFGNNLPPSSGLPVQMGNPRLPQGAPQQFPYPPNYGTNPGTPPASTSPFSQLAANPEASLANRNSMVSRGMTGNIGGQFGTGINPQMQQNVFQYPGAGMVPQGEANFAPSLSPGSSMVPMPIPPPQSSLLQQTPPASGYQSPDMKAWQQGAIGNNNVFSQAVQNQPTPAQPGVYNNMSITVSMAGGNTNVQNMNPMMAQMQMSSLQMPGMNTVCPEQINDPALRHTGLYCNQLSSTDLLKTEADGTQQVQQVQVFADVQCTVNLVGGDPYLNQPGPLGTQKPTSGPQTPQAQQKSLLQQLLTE
Sequence of Steroidogenic factor 1 (Homo sapiens) (Q13285 whole entry, looked up, the tested form may be a part): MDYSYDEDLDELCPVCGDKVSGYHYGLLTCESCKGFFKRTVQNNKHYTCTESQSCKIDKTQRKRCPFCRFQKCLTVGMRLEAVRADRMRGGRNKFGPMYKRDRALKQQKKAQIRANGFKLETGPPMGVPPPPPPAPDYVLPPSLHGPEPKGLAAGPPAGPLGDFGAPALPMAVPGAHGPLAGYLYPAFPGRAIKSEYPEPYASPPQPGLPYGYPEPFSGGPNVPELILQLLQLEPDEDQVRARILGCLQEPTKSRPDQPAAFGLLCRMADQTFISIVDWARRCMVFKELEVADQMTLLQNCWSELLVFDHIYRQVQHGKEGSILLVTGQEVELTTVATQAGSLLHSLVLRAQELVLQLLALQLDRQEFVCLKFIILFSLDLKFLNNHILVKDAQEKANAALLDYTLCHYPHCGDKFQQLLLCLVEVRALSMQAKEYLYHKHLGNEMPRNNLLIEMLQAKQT

Row | SMILES | inhibition [1] | inhibition [2] | inhibition [3] | inhibition [4] | inhibition [5] | inhibition [6] | inhibition [7] | inhibition [8]
1 | C[n+]1c(-c2ccccc2)cc2c(=Cc3ccccc3)c3ccccc3n21 | 39.3% | 70.3% (active) | 27.9% | 63.3% (active) | 54.9% (active) | 98.1% (active) | 87.2% (active) | 84.3% (active)
2 | Cc1nc2cc(NCc3nc4ccccc4n3Cc3ccccc3)ccc2n1C | -99.3% | -51.2% | -116% | -72.9% | -136% | -185% | -209% | -111%
3 | CC1(C)CC2CC(C)(CN2S(=O)(=O)c2ccc(C(=O)Nc3ccc(S(=O)(=O)N4CCOCC4)cc3)cc2)C1 (stereo not drawn) | 24.1% | 42.4% (active) | 4.08% | 44.1% (active) | 22.1% | 53.1% (active) | 46.4% (active) | 57.8% (active)
4 | Cc1sc(NC(=O)/C=C/c2ccc3c(c2)OCO3)nc1-c1ccccc1 | 24.4% | 59.1% (active) | 32.1% | 57.7% (active) | 42.9% (active) | 74.9% (active) | 74.1% (active) | 70.9% (active)
5 | Cc1cccc(C(=O)Nc2sc3c(c2C(=O)O)CCCC3)c1 | 37.5% | 59.1% (active) | 25.5% | 58.2% (active) | 53.6% (active) | 85.8% (active) | 82.3% (active) | 68.9% (active)
6 | Cc1nc(N)nc(N)c1/C=C/C(C)(C)c1ccc(Cl)cc1 | 70% (active) | 29.5% (active) | 62.2% (active) | 28.5% (active) | 78.5% (active) | 62.7% (active) | 56.5% (active) | 28.6%
7 | CC1(C)CC(N2CCCCC2)=CC(=[N+]2CCCCC2)C1 | 21.5% | 44.1% (active) | 14.8% | 39.7% (active) | 30.1% (active) | 80% (active) | 69.1% (active) | 67.3% (active)
8 | CN(C)CCNc1ccc(CO)c2oc3ccc(O)cc3c(=O)c12 | 4.57% | 31% (active) | 33% | 33.1% (active) | 47.7% (active) | 53.7% (active) | 53.1% (active) | 48.4% (active)
9 | COc1ccccc1-[n+]1c(C)cc(/C=C2\Sc3ccccc3N2C)cc1C | 81.9% (active) | 85.2% (active) | 8.54% | 79.1% (active) | 38.9% (active) | 104% (active) | 83.3% (active) | 91% (active)
10 | OCC1OC(n2cnc3c(NCc4ccccc4O)ncnc32)C(O)C1O (stereo not drawn) | 81% (active) | 82.1% (active) | 45.3% | 80% (active) | 87.5% (active) | 102% (active) | 90.3% (active) | 86.1% (active)
11 | Nc1ccc(S(=O)(=O)NNC(=O)C(=O)NNc2ccccc2)cc1 | 12.2% | 8.16% | -15.5% | 18.5% | 5.29% | 18.9% | 17.6% | 39.2% (active)
12 | O=C(O)C1CCCN1c1nc(-c2ccc(Cl)c(Cl)c2)cc(C(F)(F)F)n1 (stereo not drawn) | 53.8% (active) | 74.4% (active) | 48.3% (active) | 72.8% (active) | 74.5% (active) | 97.4% (active) | 91.4% (active) | 78.2% (active)
13 | CN(C)CCOc1ccc2c(c1)C(=O)C(=Cc1ncc([N+](=O)[O-])n1C)C2 | 54.2% (active) | 35.2% (active) | 43% | 27% (active) | 68.6% (active) | 88.4% (active) | 73.7% (active) | 51.6% (active)
14 | COC(=O)C1=C(CN2CCCc3ccccc32)NC(=O)NC1c1ccc(F)cc1 (stereo not drawn) | 65.7% (active) | 32.3% (active) | 60% (active) | 34.7% (active) | 71.5% (active) | 17% | 63.3% (active) | 4.51%
15 | CC1Cc2ccccc2N1c1ncnc(N)c1[N+](=O)[O-] (stereo not drawn) | 84.3% (active) | 68% (active) | 81.5% (active) | 65.6% (active) | 39.9% (active) | 63.6% (active) | 46.7% (active) | 82.4% (active)
16 | CC#CC[N+](C)(C)CCCCCCCCCCCC | 32.2% | 39.2% (active) | 22.1% | 32.1% (active) | 33% (active) | 65.2% (active) | 65.9% (active) | 63.5% (active)
